The text below walks through data of PubChem BioAssay (NCATS).

A short description of assay [1]: Cellular Toxicity (caspase-3) HepG2 (AID 654).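 Further: cells exposed to compound for 16 hours before reading; 0% = DMSO alone and 100% = caspase signal from 100 µM tamoxifen.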 As to conditions: HepG2 caspase-3 activation, luminescence, 0% = DMSO only, 100% = tamoxifen; series mostly up to 92.2 µM. Put shortly: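 Concentration-response AC50 values reflect caspase-3/7 induction in HepG2 cells after 16 hours of compound exposure, quantified by luminescence from liberated aminoluciferin and referenced to 100 uM tamoxifen as full stimulation.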

Assay [2] is described as follows: Cellular Toxicity (caspase-3) HUV-EC-C (AID 656). As to conditions: HUV-EC-C cells, caspase-3 activation (apoptosis), vehicle = 0, 100 µM tamoxifen = 100%; series mostly up to 92.2 µM. Put shortly:
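Read-out: luminescence proportional to caspase 3/7 activity, measured 20 min after adding Caspase-Glo 3/7 reagent. Cells (HUV-EC-C) had received compound for 16 hr at 37°C. Increases relative to DMSO and 100 uM tamoxifen gave concentration-response AC50 values.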

A short description of assay [3]: Cellular Toxicity (caspase-3) SHSY5Y (AID 657). As to conditions: SH-SY5Y caspase-3 activation, DMSO zero, 10 µM staurosporine = 100%; series mostly up to 91.7 µM. Put shortly: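 Cells plated and incubated 5 h at 37 °C, dosed over a concentration range, incubated 16 h, then given Caspase-Glo 3/7 reagent for 1 h at room temperature before luminescence reading. Staurosporine (10 uM) defined full stimulation.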

Assay [4] is described as follows: Cellular Toxicity (caspase-3) BJ (AID 658). The note with it: BJ fibroblasts, luminescence, normalized: DMSO 0%, staurosporine 100%; series mostly up to 91.7 µM. Put shortly:
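Caspase-Glo 3/7 luminescence, read 1 hr after reagent at room temperature, in normal BJ fibroblasts exposed 16 hours at 37 °C. AC50 values from Hill-equation concentration-response, scaled between DMSO basal and 10 uM staurosporine as 100%.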

Assay [5] in a line: Cellular Toxicity (caspase-3) MRC-5 (AID 659). The note with it: MRC-5 cells, luminescence, normalized: DMSO 0%, 10 µM staurosporine 100%; series mostly up to 91.7 µM. Put shortly:
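Luminescent Caspase-Glo 3/7 read-out (1 h, room temperature) after a 16 h, 37 °C compound exposure of MRC-5 lung fibroblasts at 1500 cells/well. Concentration-response AC50 from Hill equation; 0% DMSO, 100% 10 uM staurosporine.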

A short description of assay [6]: Cellular Toxicity (caspase-3) Mesangial (AID 660).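 Further: cells exposed to compound for 16 h before the caspase read.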 As to conditions: mesangial cells, normalized: DMSO 0%, 100 µM tamoxifen 100%; series mostly up to 91.7 µM. Put shortly: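 AC50 values come from Hill-equation fits of caspase 3/7 activation, measured as Caspase-Glo luminescence in human glomerular mesangial cells exposed to compound for 16 h at 37 °C; 100% set by 100 uM tamoxifen.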

Assay [7] is described as follows: Cellular Toxicity (caspase-3) SK-N-SH (AID 661). The note with it: SK-N-SH caspase-3 activation, qHTS, DMSO as zero, staurosporine as full; series mostly up to 91.7 µM. Put shortly:
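Apoptosis readout in SK-N-SH neuroblastoma: Caspase-Glo 3/7 luminescence following 16 hr treatment in complete culture medium. Normalization used DMSO and 10 uM staurosporine controls.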

Assay [8] can be described thus: Cellular Toxicity (caspase-3) H-4-II-E (AID 663).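 Further: cells exposed to compound for 16 hr before readout.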 The note with it: H-4-II-E rat hepatoma, scaled: DMSO 0%, 100 µM tamoxifen 100%; series mostly up to 92.2 µM. Put shortly: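 Caspase 3/7 activation measured by luminescent aminoluciferin substrate cleavage after 16 hr compound treatment of H-4-II-E cells in complete medium. Increase normalized between DMSO (basal) and 100 uM tamoxifen (100%); Hill-equation AC50 from concentration-response.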

The nature of assay [9]: Cellular Toxicity (caspase-3) N2a (AID 665).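 Further: compound exposure lasted 16 h at 37 °C before readout.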 The note with it: N2a cells, luminescence, normalized: DMSO 0%, 10 µM staurosporine 100%; series mostly up to 92.2 µM. Put shortly: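 Concentration-response qHTS: compound-induced caspase-3/7 luminescence in N2a cells (16 h, 37 °C), relative to DMSO and 10 uM staurosporine controls; AC50 obtained using the standard Hill equation.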

Assay [10] is described as follows: Cellular Toxicity (caspase-3) NIH 3T3 (AID 666). As to conditions: NIH 3T3 caspase-3 activation, apoptosis/toxicity, 0% DMSO, 100% is 100 µM tamoxifen; series mostly up to 92.2 µM. Put shortly:
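Activity: caspase-3/7 induction, NIH 3T3 cells, 16 hr treatment at 37°C, luminescent Caspase-Glo detection; AC50 via Hill equation.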

Assay [11] can be described thus: Cellular Toxicity (caspase-3) Renal Proximal Tubule (AID 667).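 Further: cells exposed to compound for 16 hours at 37 °C before detection.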 The note with it: renal proximal tubule cells; series mostly up to 91.7 µM. Put shortly:
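In qHTS format, rat primary proximal tubule cells seeded at 1000 per well are exposed to compounds for 16 hours at 37 °C. An increase in Caspase-Glo 3/7 luminescence indicates caspase activation.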

A short description of assay [12]: qHTS assay for small molecule activators of the p53 signaling pathway (AID 651743; active means well fitted activation curve with a large enough effect in the signal ratio, not every such curve was filed as active; the % refers to the signal ratio; further: % of control where 0% means no effect). As to conditions: HCT-116 p53RE-bla, beta-lactamase FRET ratio, 16 h; activation: hits give high values. Put shortly:
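A beta-lactamase reporter under p53 response element control, stably carried by HCT-116 cells, reported pathway activation. Test compounds were applied for 16 hours at 37 C, and fluorescence was measured 2 hours after adding the B/G FRET substrate.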
(Quantitative high-throughput screening tests each substance at several concentrations.)

The nature of assay [13]: qHTS assay for small molecule activators of the nuclear factor-kappa B (NF-kB) signaling pathway (AID 651749; active means well fitted activation curve with a large enough effect in the signal ratio; the % refers to the signal ratio; further: % of control where 0% means no effect). The note with it: NF-kB-bla ME-180 cells, beta-lactamase FRET ratio, 16 h; activation: hits give high values. Put shortly: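 FRET-based beta-lactamase detection in ME-180 cells reports NF-kB response-element-driven transcription following overnight (16 hr) compound treatment.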

Assay [14] concerns the target Tumor necrosis factor (Homo sapiens) (UniProt P01375). The assay is described as follows: qHTS assay to identify small molecules that stimulate Tumor Necrosis Factor-alpha (TNF-alpha) secretion (AID 651757; active means well fitted curve in the direction sought with a large enough effect in the signal ratio; the % refers to the signal ratio; further: 0% is about no effect). The note with it: Human cells, HTRF 665/615 ratio; series mostly up to 92.2 µM. Put shortly: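 Using 3000 THP-1 cells per well, compounds and controls were applied for 17 hrs at 37 C. Detection followed with two labeled anti-TNF-alpha antibodies (cryptate donor, XL665 acceptor) for 3 hr at room temperature, measured by TR-FRET.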

The nature of assay [15]: qHTS assay for environmental chemicals that activate the Aryl hydrocarbon Receptor (AhR) signaling pathway (AID 651777). Further: % of control where 0% means no effect; nearly all actives have a fitted effect of over 15% in size. As to conditions: 1A2-DRE human hepatoma cells, luciferase, 24 h; activation: hits give high values. Put shortly: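 Reporter gene assay: hepatoma cells with DRE/CYP1A2-luciferase, 24 hr compound incubation at 37 C, 5% CO2, luminescence after One-Glo (30 min, RT).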

For assay [16], the target named is Peroxisome proliferator-activated receptor alpha (Homo sapiens) (UniProt Q07869). The assay is described as follows: qHTS assay for small molecule agonists of the peroxisome proliferator-activated receptor alpha (PPARalpha) signaling pathway (AID 651778). Further: % of control where 0% means no effect. As to conditions: PathHunter PPARalpha complementation, chemiluminescence, 6 h; hits give high values. Put shortly: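 Chemiluminescence from complemented enzyme reported PPARalpha activation in cells after 6 hr of compound treatment at 37 C. The detection reagent was incubated for 60 min at room temperature, and compounds were scored as agonists.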

Assay [17] can be described thus: qHTS assay for small molecule agonists of the antioxidant response element (ARE) signaling pathway measured by Nrf2-dependant transcriptional activity (AID 720636; active means well fitted curve in the direction sought with a large enough effect in the repeat runs; an effect the other way counts as inactive or inconclusive; further: potency means the concentration at half of the fitted maximal effect). As to conditions: ARE-luc HepG2, Nrf2 luciferase reporter, 16 h; series mostly up to 92.4 µM. Put shortly:
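Nrf2-dependent transcription is measured in ARE-luc HepG2 cells: compound is applied for 16 hr at 37 C after a 6 hr attachment period, and luciferase activity is quantified by luminescence using ONE-Glo.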

Assay [18] in a line: qHTS assay for small molecule antagonists of the retinoid-related orphan receptor gamma (ROR-gamma) signaling pathway - cell viability counter screen (AID 720652; active means well fitted curve in the direction sought with a large enough effect in the repeat runs; an effect the other way counts as inactive or inconclusive;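 further: CHO reporter cells with doxycycline-induced ROR-gamma expression; compound exposure lasted 16 hr before ATP read; on the % scale 0 is the no-effect control and ±100 the full control effect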). As to conditions: RORgamma reporter cell line viability counter screen; series mostly up to 92.2 µM. Put shortly:
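ATP-based viability readout in the ROR-gamma reporter CHO cells after 16 hr compound exposure under doxycycline induction.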

Assay [19] can be described thus: qHTS assay for small molecule agonists of the antioxidant response element (ARE) signaling pathway measured by Nrf2-dependant transcriptional activity - cell viability counter screen (AID 720653; active means well fitted curve in the direction sought with a large enough effect in the repeat runs; an effect the other way counts as inactive or inconclusive; further: on the % scale 0 is the no-effect control and ±100 the full control effect). As to conditions: ARE-bla HepG2 viability, CellTiter-Glo ATP luminescence, 16 h; max response: hits give low values. Put shortly: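 Cytotoxicity counter screen: intracellular ATP quantified by CellTiter-Glo luminescence in the same ARE-bla HepG2 plates, after 16 h compound exposure and a 2 h beta-lactamase substrate step.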

Assay [20] deals with Nuclear receptor subfamily 1 group I member 2 (Rattus norvegicus) (UniProt Q9R1A7). The assay is described as follows: qHTS assay for small molecule activators of the rat pregnane X receptor (rPXR) signaling pathway (AID 651751; call rule not given here; further: 0% is about no effect). As to conditions: rPXR reporter cells, luciferase (One-Glo), 24 h.

Several values for one entry are separate records, joined by “and”; a condition that tells them apart may be missing. Equal values may be shown once. Values without a mark were called inactive. Records with an inconclusive call do not appear. Activity calls are given as the source filed them. Unless noted, the call rests on the fitted dose curve; in most records, active means well fitted curve in the direction sought with a large enough effect; inconclusive means small, poorly fitted or top-dose-only effect, or another doubt; inactive means no such curve, though single readings can be large; an effect the other way counts as inactive or inconclusive.

Peroxisome proliferator-activated receptor alpha (Homo sapiens), sequence (Q07869 whole entry, looked up): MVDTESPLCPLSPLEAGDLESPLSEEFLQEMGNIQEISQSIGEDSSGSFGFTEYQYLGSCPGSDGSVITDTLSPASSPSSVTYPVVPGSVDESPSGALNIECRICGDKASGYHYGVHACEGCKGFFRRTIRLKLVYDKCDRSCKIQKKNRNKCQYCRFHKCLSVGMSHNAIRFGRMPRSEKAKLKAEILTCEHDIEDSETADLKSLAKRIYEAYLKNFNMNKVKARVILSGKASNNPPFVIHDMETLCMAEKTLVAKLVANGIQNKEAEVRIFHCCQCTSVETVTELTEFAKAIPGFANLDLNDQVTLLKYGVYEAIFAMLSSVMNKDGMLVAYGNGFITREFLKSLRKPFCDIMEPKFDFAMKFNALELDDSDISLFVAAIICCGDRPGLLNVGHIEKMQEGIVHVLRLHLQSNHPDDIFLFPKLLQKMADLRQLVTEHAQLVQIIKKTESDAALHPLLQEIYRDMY
Nuclear receptor subfamily 1 group I member 2 (Rattus norvegicus), sequence (Q9R1A7 whole entry, looked up): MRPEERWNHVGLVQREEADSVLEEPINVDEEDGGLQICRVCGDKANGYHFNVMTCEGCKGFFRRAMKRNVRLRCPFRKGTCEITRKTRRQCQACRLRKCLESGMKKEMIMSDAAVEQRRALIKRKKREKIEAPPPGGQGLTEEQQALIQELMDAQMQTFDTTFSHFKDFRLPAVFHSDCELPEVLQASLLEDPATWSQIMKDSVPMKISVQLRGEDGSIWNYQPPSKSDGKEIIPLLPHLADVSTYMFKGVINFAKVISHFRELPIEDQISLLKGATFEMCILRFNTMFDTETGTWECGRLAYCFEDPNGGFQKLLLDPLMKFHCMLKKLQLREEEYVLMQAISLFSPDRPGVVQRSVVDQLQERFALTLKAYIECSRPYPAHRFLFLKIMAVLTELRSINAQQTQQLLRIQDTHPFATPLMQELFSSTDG
Tumor necrosis factor (Homo sapiens), sequence (P01375 whole entry, looked up): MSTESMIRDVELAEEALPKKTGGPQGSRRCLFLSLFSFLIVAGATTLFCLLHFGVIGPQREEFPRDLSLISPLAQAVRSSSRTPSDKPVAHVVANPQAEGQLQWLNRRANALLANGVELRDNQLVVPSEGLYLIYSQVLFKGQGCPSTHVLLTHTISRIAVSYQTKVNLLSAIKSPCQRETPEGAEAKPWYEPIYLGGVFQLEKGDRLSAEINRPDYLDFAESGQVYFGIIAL

For `CC(C)(c1ccc(OCC2CO2)cc1)c1ccc(OCC2CO2)cc1` (stereo not given), the result in assay [1], in assay [2], in [3], in [4], in assay [5] and in assay [6] was inactive. In addition, the call in assay [7], in assay [8], in assay [9], in assay [10], in [11] and in assay [14] was inactive. The outcome in assay [18] was inactive. The activation was 1.86% and -8.3% in assay [12]; -1.34% and -1.67% in assay [13]; -0.167% and 1.71% in [15]. Moreover, the max response in assay [16] was -4.29% and -0.125%; in [19], -3.1%; in [20] it was -1.73% and 0.566%. For the same molecule, in assay [17], the Potency was 66.8 µM (active).
